Screening data (PubChem BioAssay)
CHT inh: inhibitors of human choline transporter CHT | Q9GZV3 | CHT-expressing cells, membrane potential dye, choline response; active compounds read low | B-score at 10 µM | 0.86% of 310,000 active;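 active means B-score over 3 SD under the library average, and starting fluorescence ratio not unusually high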;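 further: choline stimulus applied at its EC90 after an EC20 pre-addition; B-score computed on integrated fluorescence ratio after choline addition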
Target sequence (Q9GZV3 whole entry, looked up): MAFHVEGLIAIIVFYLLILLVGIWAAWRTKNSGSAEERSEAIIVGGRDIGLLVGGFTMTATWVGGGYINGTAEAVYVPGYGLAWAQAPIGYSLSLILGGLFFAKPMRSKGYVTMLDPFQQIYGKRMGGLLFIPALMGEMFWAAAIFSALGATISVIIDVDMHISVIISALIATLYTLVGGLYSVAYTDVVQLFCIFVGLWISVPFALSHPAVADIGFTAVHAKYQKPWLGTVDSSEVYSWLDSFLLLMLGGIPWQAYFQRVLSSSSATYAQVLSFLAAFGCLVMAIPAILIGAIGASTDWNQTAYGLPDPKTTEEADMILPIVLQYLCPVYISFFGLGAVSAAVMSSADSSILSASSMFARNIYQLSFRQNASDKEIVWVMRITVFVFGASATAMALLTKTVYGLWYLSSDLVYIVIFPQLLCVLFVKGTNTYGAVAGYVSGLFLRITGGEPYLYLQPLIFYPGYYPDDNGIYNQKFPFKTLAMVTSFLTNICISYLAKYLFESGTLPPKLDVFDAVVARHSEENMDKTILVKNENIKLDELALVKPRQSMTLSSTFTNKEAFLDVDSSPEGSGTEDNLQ
MIN6 prolif: induces beta-cell replication in MIN6 cells. MIN6 cells proliferation, ATPlite luminescence, 48 h; cells starved in 0.2% serum; 100% = growth in 10% serum. proliferation, % at 10 µM. 0.29% of 330,000 active;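 active means compounds whose signal lies at least 3.5 SD above the mean of all wells on their plate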;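 further: 0% = DMSO-treated cells in low-serum medium and 100% = 10% serum control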
TAG inh: inhibitors of triacylglycerol accumulation; H9c2 cells, Nile Red lipid (TAG) fluorescence; cells loaded with 200 µM oleic acid; inhibition, % at 12.5 µM; 0.66% of 230,000 active; AID 651582;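 active means pattern-corrected inhibition of lipid staining of at least 50% with the nuclear-stain viability signal not falling by more than 50%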;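 further: 0% = DMSO wells and 100% = triacsin C control wells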
CHT PAM: allosteric activators of human choline transporter CHT | Q9GZV3 | CHT-expressing cells, membrane potential dye, choline EC20; active compounds read high; LV-AA mutant CHT in HEK293 cells | B-score at 10 µM | 0.49% of 310,000 active | AID 488977;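 active means initial fluorescence not abnormally high and integrated response B-score, plate-corrected, over 3 SD above library mean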
CHT inh conf: confirmation of human choline transporter CHT inhibitors | CHT activity remaining % of control (active compounds read low), % at 10 µM | 70% of 2,400 active | CHT-expressing cells, choline membrane potential dye; LV-to-AA substituted CHT, HEK293 cells | shares compounds with CHT inh;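 active means choline transporter activity left, mean of duplicates at 10 µM, below buffer-only control mean minus 3 SD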;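 further: depolarization triggered by choline at its EC90 following an EC20 pre-addition; 0% = hemicholinium-3 full block and 100% = buffer-only control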
HEK293 MPD ctr: activity in parental HEK293 cells lacking CHT. shares compounds with CHT inh. membrane potential dye, choline response; active = decrease or increase beyond buffer ±3SD. membrane potential ratio readout (active if shifted either direction beyond buffer ±3SD; no single direction) at 10 µM. 4% of 2,400 active. AID 493222;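 further: parental cells lack the transporter so any hit is non-specific; ratio is peak minus trough fluorescence over baseline after EC90 choline challenge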
* marks the source's active call; other numbers are inactive results; i = inactive; . = no result shown. Sampled rows, rich in hits. Any-hit rate of the full collection: about 1.7%.

SMILES	CHT inh	MIN6 prolif	TAG inh	CHT PAM	CHT inh conf	HEK293 MPD ctr
O=C1c2cccc3c(Nc4ccccc4Cl)c([N+](=O)[O-])cc(c23)C(=O)N1CCO	-5.5*	-2	-16	i	71%*	i
Cc1no[n+]([O-])c1COc1ccccc1/C=N/n1nnnc1N	i	-1	-6	i	.	.
C#Cc1ccc(NC(=O)C2(C)CCN2C(=O)Cc2ccc(C(C)C)cc2)cc1 (centres undefined)	.	.	-16	.	.	.
CCn1cc(CN2CCC(n3nccc3NC(=O)c3ccc(OC)cc3)CC2)cn1	i	1	.	i	.	.
CN1CCN(c2ccccc2NC(=O)COc2ccc(Cl)cc2)CC1	i	1	-4	i	.	.
Cc1cccc(OCC(O)Cn2c(=N)n(Cc3ccccc3)c3ccccc32)c1 (centres undefined)	-12*	-6	29	i	57%*	i
COc1cccc(CN(C)S(=O)(=O)c2ccccc2Br)c1	.	.	-12	.	.	.
CC(=O)Nc1ccc(Oc2ncccn2)c(Cl)c1	-5.6*	0	-17	i	i	i
CCCCN1C(=O)C(=O)N(CC(=O)Nc2cc(OCC)c(N3CCOCC3)cc2OCC)C1=O	i	-4	0	i	.	.
Cc1ccc[n+](CC(=O)c2ccc(Cl)cc2)c1	-11*	-3	.	i	5.6%*	i
S=c1[nH]c2cc(Cl)ccc2s1	-5*	-2	.	i	54%*	i
COc1ccc2c(c1)CC(C)C/C2=N\NC(=O)c1ccco1 (centres undefined)	-9.5*	-3	20	i	58%*	i
CC1CC(C)(C)OC(c2ccc(C(C)C)cc2)O1 (centres undefined)	.	.	-14	.	.	.
CCOc1cc(/C=N/NC(=O)CN2CCCCC2)ccc1OCc1cccc(Cl)c1	-6.6*	0	.	i	49%*	i
COc1ccc(/C=C/C(=O)Oc2cc(O)cc(O)c2)cc1	-6.6*	-7	.	i	i	i
CCC(=O)N1CCc2cc(Br)cc(S(=O)(=O)NCCCN(C)Cc3ccccc3)c21	i	2	.	i	.	.
COc1ccc(CN(C(=O)c2ccc3c(c2)OCCO3)C(C(=O)NC2CCCCC2)c2ccc3ncccc3c2)cc1 (centres undefined)	-9.2*	-3	.	i	16%*	i
CC12CCC(=O)C=C1CCC1C2C(=O)CC2(C)C1CCC2(O)C(=O)CO (centres undefined)	i	5	7	i	.	.
COC(=O)c1ccc(/C(O)=C(\C#N)c2nc3ccccc3s2)cc1	-6.5*	-3	.	i	i	i
COc1cc(C2Nc3ccc4ncccc4c3C3=C2C(=O)CCC3)ccc1O (centres undefined)	-6.2*	0	21	i	i	i
CS(=O)(=O)c1ccc(C(=O)Nc2ccc(N3CCOCC3)cc2)c(Cl)c1	i	2	2	i	.	.
Brc1cccc(C=Nc2cccc3ncccc23)c1	i	-1	2	i	.	.
Cc1nn(C)c(C(=O)N/N=C/c2ccc(-c3ccccc3)cc2)c1Cl	i	-2	0	i	.	.
C/C(=N\Nc1ncc(Cl)cc1Cl)c1ccc(C#N)cc1	i	-1	-1	i	.	.
CCOc1c2ccc(C(=O)NCc3ccc(C)cc3)cc2nn1CC	i	2	10	i	.	.
SMILES	CHT inh	MIN6 prolif	TAG inh	CHT PAM	CHT inh conf	HEK293 MPD ctr
Cc1csc(NC(=O)CSc2nnc(-c3ccoc3C)n2CCc2ccccc2)n1	i	0	13	i	.	.
Cc1ccc(CNC(=O)N[C@@H](Cc2ccccc2)C(=O)O)cc1	-16*	1	.	i	60%*	i
COc1ccc(S(=O)(=O)N2CCN(C(=O)C3CC3)CC2)cc1Br	.	-1	-23	.	.	.
CCC1(C)Cc2ccccc2C(=S)N1 (centres undefined)	i	-1	.	i	.	.
CCCN1CCC(Oc2cccc(C(=O)NCCc3ccccc3)c2)CC1	-11*	-1	10	i	6.5%*	i
Cc1ccc(-n2c(-c3ccc(Cl)cc3)c[n+]3c2CCC3)cc1	i	-4	-8	i	.	.
COc1c(Cl)c(=O)oc2ccc(Cl)cc12	.	.	5	.	.	.
N#C/C(=C(/O)c1ccccc1F)c1nc2cc(C(F)(F)F)ccc2s1	-5.5*	0	-14	i	48%*	i
O=C(NNC(=S)Nc1ccc(F)cc1)C1CC1c1ccc(Cl)cc1 (centres undefined)	-9.8*	-1	.	i	14%*	i
CN1CCCN(C(=O)c2cc(-c3ccc(Cl)c(Cl)c3Cl)nc3ccccc23)CC1	-8*	-5	0	i	i	i
O=C(Nc1cccnc1)c1ccc(COc2ccccc2Cl)o1	-7.3*	-1	-33	i	56%*	i
CC12Cc3ccc4ccccc4c3C=C1C[N+](C)(C)C2 (centres undefined)	i	-2	1	i	.	.
CCN(CC)C(=O)N1CCN(S(=O)(=O)c2ccc(C)cc2)CC1	i	1	.	i	.	.
O=C(N/N=C/c1cccnc1)c1cc(-c2ccccc2)nc2ccccc12	i	0	.	i	.	.
CC(=O)c1c(C)[nH]c(C(=O)N(C)C(c2ccccc2)c2ccccc2)c1C	i	3	.	i	.	.
COc1ccc(NC(=S)N2CCN(S(=O)(=O)c3ccc(OC)cc3)CC2)cc1	i	-2	1	i	.	.
CCCn1nc(NS(=O)(=O)c2cccc3nonc23)c2cc3cccc(C)c3nc21	-6.3*	-3	.	i	54%*	i
Cc1ccc(-c2nc3ncccc3o2)cc1NC(=O)c1ccccc1	-6.7*	0	14	i	i	i
Cc1ccc(C(C)NC(=S)NCc2ccc(F)cc2)cc1C (centres undefined)	-5.1*	-7	.	i	71%*	i
OCCn1nc(-c2ccccc2)cc1-c1ccccc1	-9.3*	3	.	i	26%*	i
CCCCn1c(SCC(=O)N2CCN(c3ccccc3)CC2)nc2ccsc2c1=O	-5.7*	-1	.	i	i	i
Cc1ccc(S(=O)(=O)Oc2ccccc2/C=C2/SC(=O)NC2=O)cc1	-6*	-2	-5	i	57%*	i
c1ccc2nc3ccccc3nc2c1	i	-1	.	i	.	.
O=C(Nc1cc(C(F)(F)F)ccc1-n1cncn1)c1ccc([N+](=O)[O-])o1	-6.1*	-6	49	i	33%*	i
CS(=O)(=O)c1ncc(Cl)c(C(=O)Nc2ccc(OC(F)F)cc2)n1	-6.5*	-5	.	i	50%*	i
O=C(Nc1nnc(C(F)(F)F)s1)C1COc2ccccc2O1 (centres undefined)	-5.4*	0	-2	i	49%*	i
COc1ccc(NC(=O)CN2CCN(C(=S)NC3CCCC3)CC2)cc1	-6.3*	0	-2	i	i	i
